The values below come from PubChem BioAssay AID1986 (Sanford-Burnham Center for Chemical Genomics, 2009).

Several values for one entry are separate records, joined by “and”; a condition that tells them apart may be missing. Equal values may be shown once. Hit rate of the full screen: of about 290,000 compounds, about 890 (0.31%) were called active. Rule as the data show it: active = inhibition mostly above about 52% (no sharp cut-off); inactive = mostly below about 76%. The sample as a whole holds a higher share of actives than the screen did. Some compounds were tested as several samples or in several runs, with calls that do not always agree.

This assay can be described thus: cell-free HIV fusion peptide-binding blockers – biochemical, uHTS, fluorescence dequenching, primary screen (AID 1986). The conditions noted are these: 30 min, stronger effect = higher value.
The mark [1] stands for this setting: measured here: repeat confirmation average inhibition, at 18.6 µM.

What is called inhibition is the drop in the measured response relative to a control, in per cent. As to `CC(C)(C)C1C/C(=C/c2ccccn2)C(=O)/C(=C/c2ccccn2)C1` (stereo not drawn), the inhibition (at 20 µM) was 3.1% (inactive).

For `O=C(N/N=C/c1c(F)c(F)c(F)c(F)c1F)c1cccc(S(=O)(=O)N2CCOCC2)c1`, where the note is “at 20 µM”, the inhibition is 0.1% (inactive).

As for `Cc1cc2ncc(C(N)=O)cn2n1`, the inhibition (at 20 µM) is -1.8% (inactive).

With `Cc1onc(-c2ccccc2Cl)c1C(=O)Nc1ccc(Br)cc1`, the inhibition (at 20 µM) was -0.2% (inactive).

In the case of `COc1c(Br)cc(/C=N/n2c(-c3ccccc3)n[nH]c2=S)c(O)c1Br`, the inhibition (at 20 µM) was 44.2% (inactive).

Regarding `Cc1ccc(C)c2[nH]c(=O)c(CN(Cc3cccs3)C(=S)NCc3ccco3)cc12`, the inhibition (at 20 µM) was 16.7% (inactive).

For the compound `O=C(CN1C(=O)NC2(CCCC2)C1=O)Nc1cccc(Cl)c1Cl`, the inhibition (at 20 µM) was 0.8% (inactive).

In the case of `CC(=O)Nc1sc(N/N=C\c2ccc(O)cc2)nc1-c1cccs1`, under “at 20 µM”, the inhibition is -0.1% (inactive).

Take `O=C(O)c1cc(-c2ccco2)nc2ccc(Br)cc12`: the inhibition was 51.2% (inactive) and 65% (active) (at 20 µM); 11.6% under setting [1].

With `COc1ccccc1CC(NC(C)=O)C(=O)NC1CCN(C(=O)Nc2cccc(F)c2)CC1` (stereo not drawn), the inhibition (at 20 µM) was -1.2% (inactive).

As for `O=C1C=C(N2CCCCCC2)C(=O)N1c1ccc(Cl)cc1`, the inhibition (at 20 µM) is -1.8% (inactive).

In the case of `COc1cc(/C=C2\C(=N)N3N=CSC3=NC2=O)ccc1OS(=O)(=O)c1ccccc1`, the inhibition (at 20 µM) is 10% (inactive).

With `CC(N=C(NS(=O)(=O)c1ccc(Cl)cc1)c1ccccc1)C(=O)O` (stereo not drawn), the inhibition (at 20 µM) is -0.1% (inactive).

On to `CCOc1ccc(/C=C2\SC(=S)N(C(C(=O)O)c3ccccc3)C2=O)cc1OC` (stereo not drawn), for which the inhibition (at 20 µM) was 12.1% (inactive).

For the compound `O=C(O)CCCNc1cc(N2CCC3(CC2)OCCO3)c2noc3c2c1C(=O)c1ccccc1-3`, under “at 20 µM”, the inhibition is 58.7% (active).

Turning to `CCOC(=O)c1c(C)[nH]c(C(=O)COC(=O)CCSc2ccccc2)c1C`, the inhibition (at 20 µM) is 0.3% (inactive).

Turning to `O=C(NC1CC1)C1CCN(C2CCN(C(=O)c3c(F)cccc3Cl)CC2)CC1`, the inhibition (at 20 µM) was 3.8% (inactive).

For `CCOC(=O)c1sc(N/N=C/c2cc(Br)c(O)c(OC)c2)nc1C`, the inhibition (at 20 µM) was 13.2% (inactive).

With `Cc1ccc(-c2csc(NC(=O)c3ccco3)n2)cc1C`, where the note is “at 20 µM”, the inhibition is 2% (inactive).

As for `CCN1/C(=C\C=C(C(C)=O)C(C)=O)Sc2ccccc21`, the inhibition (at 20 µM) was 148% (inactive).

On to `COc1cc(OC)c(OC)cc1/C=C1\Oc2cc(OCC(=O)N3Cc4ccccc4C[C@H]3C(=O)O)ccc2C1=O`, for which the inhibition was 123% (active) (at 20 µM) and 106% under setting [1].

With `N=C1/C(=C/c2coc3ccccc3c2=O)C(=O)N=C2SC(c3ccco3)=NN12`, for the setting “at 20 µM”, the inhibition is 114% (active).

On to `CC1=C(C(=O)OCC2CCCO2)C(c2coc3ccc(Cl)cc3c2=O)C2=C(CCCC2=O)N1` (stereo not drawn), for which, for the setting “at 20 µM”, the inhibition is -0.8% (inactive).

For `Cc1cc(/C=C(/C#N)c2nc3ccccc3[nH]2)c(C)n1-c1ccccc1C(=O)O`, the inhibition (at 20 µM) is 9.7% (inactive).

Turning to `CN(C)CCCN(C(=O)/C=C/c1cccs1)c1nc2c(F)cccc2s1`, under “at 20 µM”, the inhibition was 0.3% (inactive).

As for `Cc1c(Cl)c(C(=O)NC2C3CC4CC(C3)CC2C4)nn1C` (stereo not drawn), the inhibition (at 20 µM) is -1.2% (inactive).

As for `O=[N+]([O-])c1ccc(S(=O)(=O)Nc2nc3ccccc3nc2Nc2ccccc2)cc1`, the inhibition (at 20 µM) is 1% (inactive).

`COc1cccc(/C=C2/C(=O)NN(c3ccccc3)C2=O)c1`: the inhibition (at 20 µM) was 15.8% (inactive).

Take `NC(=S)N/N=C/c1cccc(O)c1O`: the inhibition (at 20 µM) was 3.4% (inactive).

As for `CN(CC(=O)NC1CCCCC1)S(=O)(=O)c1ccc2c(c1)c(=O)n(C)c(=O)n2C`, the inhibition (at 20 µM) was -0.8% (inactive).

Consider `Cc1ccc(/C=C(\C#N)C(=O)Nc2cccc3ncccc23)o1`, for which, for the setting “at 20 µM”, the inhibition was 77.8% (active).

Turning to `COc1ccc(/C=C2\SC(c3ccc(C)cc3)=NC2=O)cc1OC`, the inhibition is 97.6% (active) (at 20 µM) and 176% under setting [1].

Consider `CSc1cccc(NC(=O)CCCOc2ccccc2)c1`, for which, under “at 20 µM”, the inhibition is -0.1% (inactive).

With `O=C(/C=C/c1ccco1)Nc1cccc(C(=O)Nc2ccccc2C(=O)O)c1`, the inhibition was 58.9% (inactive) (at 20 µM) and 49.8% under setting [1].

Take `O=C(CCN1C(=O)S/C(=C/c2ccccc2)C1=O)Nc1ccc(C(=O)O)c(O)c1`: the inhibition (at 20 µM) is 29.4% (inactive).

With `Cc1ccccc1C1=N/C(=C/c2cccs2)C(=O)O1`, the inhibition (at 20 µM) is 4.6% (inactive).

As for `O=C1N/C(=N/NC(=O)c2cccc3ccccc23)S/C1=C\c1ccccc1OCc1ccccc1`, for the setting “at 20 µM”, the inhibition is 80.3% (active).

Take `COc1cc(NC(=O)c2cnn3c(C(F)F)cc(C4CC4)nc23)c(OC)cc1Cl`: the inhibition (at 20 µM) was -0.3% (inactive).

Take `CCCCCCc1cc2cc(-c3nnc(-c4ccccc4OC)o3)c(=O)oc2cc1O`: the inhibition (at 20 µM) is 81.8% (inactive) and the inhibition under setting [1] is 45.4%.

With `CCOC(=O)C1=C(O)/C(=C/c2cc(OC)c(OC)c(OC)c2)SC1=Nc1ccc(OC)cc1`, the inhibition (at 20 µM) is -0.4% (inactive).

In the case of `O=C(O)CCCNc1cc(N2CCN(C(=O)c3ccco3)CC2)c2noc3c2c1C(=O)c1ccccc1-3`, the inhibition (at 20 µM) is 70% (active).

Consider `CCOC(=O)CC1C(=O)NCCN1c1nc2c(C)cccn2c(=O)c1/C=C1\SC(=S)N(CC(C)C)C1=O` (stereo not drawn), for which the inhibition (at 20 µM) is 117% (active).

As for `COc1cc2c(cc1NC(=S)NC(=O)/C=C/c1ccc(OC)c(OC)c1)oc1ccccc12`, the inhibition (at 20 µM) is 1.2% (inactive).

On to `CC1=CC2=NC(=O)/C(=C\c3cc(C)n(-c4cccc(Cl)c4)c3C)C(=N)N2O1`, for which the inhibition (at 20 µM) is 0.2% (inactive).

On to `C[n+]1ccc(/C=C/c2ccccc2O)c2ccccc21`, for which the inhibition (at 20 µM) is 1.2% (inactive).

On to `Cc1ccc(CCNC(=O)c2nnc(CS(=O)(=O)c3ccccc3)o2)cc1`, for which the inhibition (at 20 µM) was -0.3% (inactive).

Turning to `Nc1c(C(=O)OCC2CCCO2)c2nc3ccccc3nc2n1-c1ccc2c(c1)OCCO2` (stereo not drawn), the inhibition (at 20 µM) was 0.3% (inactive).

Consider `COc1cc(C=C(c2nc3ccccc3s2)c2nc3ccccc3s2)ccc1O`, for which the inhibition (at 20 µM) is 8.2% (inactive).
